According to ChEMBL document CHEMBL3988442, “University of Dundee, Small-Polar-MMV Screening Library” (2021):
Hit rate of the full screen: of about 48,000 compounds, about 13,000 (27%) showed an effect of 50% or more. Some of the results follow.

What follows are molecules tested on Wolbachia pipientis (assay: Anti-Wolbachia Cell-Based Screen). Settings: 5 µM.
Format: functional
Set-up: scale not given: in the data most compounds retested in dose-response had high values

| Structure (SMILES) | Percent Effect [%] |
| --- | --- |
| COc1cccc2cc(CNCc3ccnc(N4CCCCC4)c3)oc12 | 98.43 |
| CC(=O)N1CC[C@H](c2nc3cc(F)ccc3o2)C1 | 5.323 |
| CCn1nc(C)c2nc(C(C)C)nc(NCCOC)c21 | -9.329 |
| COc1cc(C(=O)NC(C)(C)CN2CCN(C)CC2)c2ccccc2n1 | 96.51 |
| Cc1nc(C2CCCN2C(=O)CCOCc2ccccc2)no1 (configuration not stated) | 99.19 |
| N#Cc1ccc2c(c1)CN(C(=O)C1CC=CC1)C2c1cnco1 (configuration not stated) | -2.479 |
| CN(C)CCC1CCN(Cc2ccn(C)c(=O)c2)CC1 | 112.8 |
| Clc1cc(Cl)cc(CN2CCC(NCc3cc[nH]n3)CC2)c1 | 16.8 |
| O=C(O)C1(Oc2cccc(F)c2)CCN(C2CCOCC2)CC1 | 114 |
| FC(F)(F)Oc1cccc(CNC[C@H]2Cn3ccnc3CO2)c1 | -15.74 |
| Cc1ccc(F)c(S(=O)(=O)NCc2cccc(N3CCOC3=O)c2)c1 | -1.653 |
| Cc1cc(C2CCCN(C(=O)CN3CCN(C)CC3)C2)n[nH]1 (configuration not stated) | 0.3099 |
| CCCS(=O)(=O)N1CCCC1c1cccc(N(C)C)c1 (configuration not stated) | 5.298 |
| CCC(=O)N1CCc2[nH]cnc2C12CCN(CC1CCOC1)CC2 (configuration not stated) | -0.5236 |
| CC1CCCN(Cc2ccc(CNC(=O)NCc3ccon3)cc2)C1 (configuration not stated) | -7.486 |
| Cc1ncsc1C(=O)NC1CCN(Cc2ccc(C#N)cc2)CC1 | -12.71 |
| N#Cc1c(Cl)nsc1N1CCN(CC2CC2)CC1 | 5.491 |
| Cn1cnnc1S(=O)(=O)C1CCN(S(=O)(=O)c2c(Cl)cccc2Cl)CC1 | -14.3 |
| O=C(O)C(F)(F)F.O=C1CC(c2ccncc2)C2(CCN(C(=O)c3cccc(F)c3)CC2)N1 (configuration not stated) | 8.556 |
| CC1(C)OCC2(CO1)CN(S(=O)(=O)c1ccc(Cl)s1)C2 | -3.142 |
| O=C1COc2ccc(S(=O)(=O)NC3CC3)c3c2N1CCC3 | -10.68 |
| Cc1noc(C)c1Cn1cc(I)cc(C)c1=O | 13.31 |
| NS(=O)(=O)NCc1cc(-c2ccc(C(F)(F)F)cc2)n[nH]1 | 103.6 |

| Structure (SMILES) | Percent Effect [%] |
| --- | --- |
| Fc1cc(F)cc(CN2CCC(c3cc4ncccc4cn3)CC2)c1 | 115.3 |
| CN(CCCNc1cc(N2CCCC2CO)ncn1)S(C)(=O)=O (configuration not stated) | -14.7 |
| O=C(COc1ccccc1Cl)N1CCCC(n2ccnc2)C1 (configuration not stated) | 92.71 |
| CCSc1ncc(-c2nccn2CCN(C)C)cn1 | -18.01 |
| O=C(Nc1ccccc1Oc1cccc(F)c1)NC1CCS(=O)(=O)C1 (configuration not stated) | 9.337 |
| CCn1cnnc1CNC(=O)N1CCN(c2nccs2)CC1 | 84.21 |
| Cc1ccc(S(=O)(=O)N2CCN(Cc3ccncc3)CC2)c(Cl)c1 | 109.7 |
| Cc1nc(CNC(=O)[C@@H]2CCCN2C(=O)OC(C)(C)C)cs1 | -12.19 |
| COCCn1cnnc1Cn1ccnc1-c1ccsc1 | -0.8108 |
| O=C(NCc1cccnc1OCC(F)(F)F)N1CCOCC1 | -14.27 |
| CC(C(=O)N1CCCN(c2ccc(C#N)cc2)CC1)n1ccnc1 (configuration not stated) | -8.735 |
| c1ccc(OCCCn2ccnc2-c2cn(C3CCNCC3)nn2)cc1 | 87.94 |
| CC(C)N(C)C(=O)C1=NOC2(CCN(C(=O)NCc3cccnc3)C2)C1 (configuration not stated) | -9.701 |
| C[C@@H](CO)NC(=O)c1ccc2nc(NS(C)(=O)=O)sc2c1 | 93.82 |
| CC(=O)N1CCc2[nH]cnc2C12CCN(CC1CCOC1)CC2 (configuration not stated) | -0.2967 |
| CCc1ccc(C(=O)O)cc1S(=O)(=O)N(C)c1cccc(C)c1 | -14.76 |
| CS(=O)(=O)CCCOc1cccc(-n2cccn2)c1 | -22.07 |
| Cc1ccccc1C(=O)N1CC[C@@H](N2CCC(O)CC2)[C@H](O)C1 | 2.362 |
| CC(NC(=O)NCc1cccc(Cl)c1)(C(=O)O)c1ccco1 (configuration not stated) | 5.605 |
| CCOC(=O)C1CCN(C(=O)CN2CCCC2c2ccccc2C)CC1 (configuration not stated) | -25.1 |
| CN(C)CC1CN(Cc2cccc(C#N)c2)Cc2nccn2C1.O=C(O)C(F)(F)F.O=C(O)C(F)(F)F (configuration not stated) | 95.93 |
| CCOc1ccc(-c2nc(CN(C)Cc3c(C)noc3C)cs2)cc1 | -23.12 |
| O=C(NCc1ccccc1-n1cccn1)N1CCN2CCCCC2C1 (configuration not stated) | -0.3123 |

| Structure (SMILES) | Percent Effect [%] |
| --- | --- |
| O=S(=O)(C1CC1)N1CCC2(CCCN(c3ncc(F)cn3)C2)C1 (configuration not stated) | -1.558 |
| CC(C)N(CC(N)=O)Cc1csc(COc2ccc(F)cc2)n1 | -2.254 |
| COCCCNc1c(-c2ccccc2)c(=O)c1=O | 111.1 |
| CCS(=O)(=O)N1CCC2(CCCN(Cc3cc(OC)ccc3F)C2)C1 (configuration not stated) | -8.238 |
| CCOC(C(=O)N1CCn2c(C)nnc2C1)c1ccccc1 (configuration not stated) | -1.753 |
| Cc1ccc(-n2cc(S(=O)(=O)Nc3cccc(C(=O)O)c3C)cn2)cc1 | 125.3 |
| CCOC(=O)N1C[C@H]2CC[C@@H]1CN(Cc1ccccc1)C2 | -18.44 |
| Brc1cnc(NCCCOCC2CCOCC2)nc1 | 13.33 |
| COc1cccc(NC(=O)NC(C)c2ccc3c(c2)CC(=O)N3)c1 (configuration not stated) | -1.814 |
| CN1CCN([C@@H]2CCN(CC3CCOC3)[C@H]2Cc2cnn(C)c2)CC1.O=C(O)C(F)(F)F.O=C(O)C(F)(F)F.O=C(O)C(F)(F)F (some centres not stated) | -10.32 |
| COCCN1CCC(c2nc3c([nH]2)CC(C)(C)CNC3=O)CC1 | -9.725 |
| Cc1cccc(NC2CCN(C(=O)Nc3cc(F)ccc3F)CC2)n1 | 100.1 |
| CC(=O)N1CCN(C(=O)C2SCCc3sccc32)CC1 (configuration not stated) | -2.542 |
| CC(C)CNC(=O)c1ccc(NC(=O)NC2CC2)cc1Cl | -3.361 |
| Cc1ncc(CN(C)CC(O)c2cccc(C(F)(F)F)c2)s1 (configuration not stated) | 2.292 |
| CCN(C(=O)c1c(Cl)cnn1CC)C(C)C(N)=O (configuration not stated) | -13.9 |
| COCCN1CCN(Cc2c(C3CCNCC3)[nH]c3ncccc23)CC1.Cl | 66.52 |
| O=C(Cn1ccc(=O)[nH]c1=O)NCc1cccnc1OCC(F)(F)F | 7.684 |
| CCN1CCc2c(c(COC)nn2C)C1 | -29.06 |
| CCNc1ccnc(-c2ccnc3c2ccn3C)n1 | 5.655 |
| CC(C)CNC(=O)CN(Cc1ccc(F)cc1)S(C)(=O)=O | 96.65 |
| CCn1cc(S(=O)(=O)N2CCCC3(CC=CNC3=O)C2)c(C)n1 (configuration not stated) | 118.1 |
| CCC(Oc1ccc(N(C)S(C)(=O)=O)cc1)C(N)=O (configuration not stated) | 16.67 |

| Structure (SMILES) | Percent Effect [%] |
| --- | --- |
| Cc1nc2ccccn2c1CN1C[C@@H](CN2CCOCC2)[C@@H](CO)C1 | -3.894 |
| CC(C)CCN1CCN(C(=O)c2cccnc2-n2cncn2)CC1 | 7.327 |
| Cc1ccc(-c2nnc([C@H]3CCN(C4CCC4)C3)o2)cc1 | 10.26 |
| COC(=O)c1cccc2nc([C@H]3CCN(C4CCN(C)CC4)C3)oc12 | -2.242 |
| Cc1ccc(-c2c[nH]c([C@@H]3COCCN3Cc3ncc[nH]3)n2)cc1 | 0.7932 |
| CN(CCc1ccccn1)C1CCCN(Cc2noc(C3CC3)n2)C1 (configuration not stated) | 103.4 |
| CC1N(CC2CC2)C(=O)COC12CCN(C(=O)c1ccncc1)CC2 (configuration not stated) | -6.799 |
| CO[C@H]1[C@@H]2CC[C@H]1CN(c1nc(C)nc3ccsc13)C2 | 116.9 |
| COC(=O)[C@H]1C[C@@H](O)CCN1S(=O)(=O)c1cc(Cl)ccc1OC | -10.78 |
| O=C(Cc1ccn[nH]1)Nc1cncc(Br)c1O | -6.696 |
| O=C(Nc1cc(N2CCOCC2)ncn1)c1cnccn1 | -2.836 |
| Cc1cc(OC(F)F)c(C(=O)NCC(O)c2cccc(F)c2)s1 (configuration not stated) | -16.7 |
| Cc1nc(C(=O)NCc2ccccn2)cc(C2CCCN2)n1 (configuration not stated) | 186.5 |
| Cc1cccc(CCNC(=O)CCS(=O)(=O)C2CCCC2)c1 | 1.788 |
| Cc1cnn(C2CCCN(C(=O)c3cn4ccccc4n3)C2)c1 (configuration not stated) | 104.2 |
| CC(C)(C)c1n[nH]cc1CNC1CCC(O)CC1 (configuration not stated) | 81.49 |
| CN(C)c1cnn(CC(=O)N2CCN(c3ccccc3)CC2)c(=O)c1 | 3.087 |
| C[S+]([O-])c1nncn1CC(=O)c1ccc(OC(F)F)cc1 (configuration not stated) | -3.882 |
| O=C(NCCCN1CCOCC1)c1cc(-c2ccccc2)[nH]n1 | 93.89 |
| O=C(CC1CC1)N1CC[C@H]2OCC[C@@]2(COc2ncccc2F)C1.O=C(O)C(F)(F)F | 5.049 |
| CN(C)C(=O)C1CN(Cc2ccsc2)Cc2ccnn2C1.O=C(O)C(F)(F)F (configuration not stated) | -5.507 |
| Cn1ccc(CN2CCCC2c2ccc3c(c2)OCCCO3)cc1=O (configuration not stated) | 3.687 |
| NC(=O)N1CCCC(C(=O)NCCOc2ccc3c(c2)OCO3)C1 (configuration not stated) | 6.711 |

| Structure (SMILES) | Percent Effect [%] |
| --- | --- |
| Cc1cc(C)c2c(N(C)CC3CCN(CC(C)C)C3)ncnc2n1 (configuration not stated) | 16 |
| CN(c1ccc(C(=O)NCCCN2CCOCC2)c(Cl)c1)S(C)(=O)=O | -4.637 |
| Cc1cc2c(=O)n(CCSc3ncn[nH]3)cnc2s1 | 95.33 |
| CC(C)Cn1ncc2cc(C(=O)N(C)Cc3cccc(O)c3)cnc21 | -1.61 |
| CN(C)C(=O)CN1CCOCC2(CCN(c3ncc(F)cn3)CC2)C1.O=C(O)C(F)(F)F | 94.37 |
| CCN1CC2(CCN(Cc3nc(CSC)no3)CC2)CC1=O | -1.733 |
| Cn1cnnc1C1CCN(c2nc3ccccc3o2)CC1 | -4.492 |
| CC(=O)N1CCC(c2nnc3ccc(C(=O)NC(C)C)cn23)C1 (configuration not stated) | 15.69 |
| CC(=O)Nc1cccc(C(=O)Nc2cnc3n2CCCC3)c1 | -12.98 |
| Cc1cc(C(N)=O)ccc1NC(=O)c1nc(N2CCCCC2)ncc1Cl | -13.62 |
| O=C1CSc2ccc(C(=O)N3CCCC(n4ccnc4)C3)cc2N1 (configuration not stated) | 1.64 |
| CN1CC(C(=O)NCc2cccnc2OCC(F)(F)F)CC1=O (configuration not stated) | 1.673 |
| O=C(Nc1ccc(F)cc1)C1CNCCN1C(=O)CCc1cccnc1 (configuration not stated) | -3.468 |
| COc1cccc(-c2noc(C3CCN(Cc4cccs4)C3)n2)c1.Cl (configuration not stated) | 4.787 |
| CN(C)CC1CSCCCN1C(=O)c1ccc(-n2cccc2)cc1 (configuration not stated) | 106.7 |
| COc1ccccc1OCC(=O)NCc1ncc(C)c(OC)c1C | 12.71 |
| COCCCN1CC2(CCCN(c3ncnc4[nH]ccc34)C2)CCC1=O (configuration not stated) | 0.6665 |
| CCC(CO)N(Cc1cccc(-n2cccn2)c1)Cc1cccs1 (configuration not stated) | 3.193 |
| Cc1ccccc1OCC1CCCN(C(=O)CN(C)C2CCNCC2)C1 (configuration not stated) | 4.855 |
| CN(c1ncccc1CNC(=O)c1csnn1)C1CCCCC1 | 20.86 |
